Here are results for eight compounds from PubChem BioAssay (NCI).

The panel holds about 83,000 compounds, 20% with a hit somewhere; the sample as a whole holds those more often.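 The test compound was applied at a single concentration to cells in 96-well plates for 48 hours, and percent growth was recorded.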 A number with no mark means an inactive call. The source made the active and inactive calls. Rule for the calls: active = growth percent below 10; inactive = the rest.

Test systems include SK-MEL-2 melanoma; EKVX NSCLC; SN12C renal; UO-31 renal; TK-10 renal; ACHN renal; CAKI-1 renal; A498 renal; CCRF-CEM leukemia; MOLT-4 leukemia; SR leukemia; RPMI-8226 leukemia; OVCAR-8 ovarian; OVCAR-5 ovarian; OVCAR-4 ovarian; SK-OV-3 ovarian; IGROV1 ovarian; OVCAR-3 ovarian; HS 578T breast; NCI/ADR-RES ovarian.
Experiment in all cases: NCI-60 one-dose screen, 48 h (100 = growth as untreated, 0 = no growth, -100 = all killed)
Common to all, as to conditions: 10 µM unless noted

`Oc1ccc(Cl)c(Nc2ncnc3c2cnn3CC(Cl)c2ccc(Br)cc2)c1` (stereo not given): the growth with SK-MEL-2 melanoma is 84.8%; in the assay with EKVX NSCLC it was 55.4%; in the assay with SN12C renal it was 43.9%; in the assay on UO-31 renal, 21.3%; in the assay on TK-10 renal it was 47.1%; in the assay on ACHN renal, 8.02% (active). Further, the growth was 18.3% in the assay with CAKI-1 renal; 98.9% in the assay with A498 renal; 59.8% in the assay with CCRF-CEM leukemia; 34.7% in the assay on MOLT-4 leukemia; 55.3% in the assay with SR leukemia; 52.3% with RPMI-8226 leukemia. The growth in the assay on OVCAR-8 ovarian is 54.9%; with OVCAR-5 ovarian, 49.6%; in the assay on OVCAR-4 ovarian, 57.8%; with SK-OV-3 ovarian, 49.2%; in the assay on IGROV1 ovarian, -2.62% (active); with OVCAR-3 ovarian, 32.3%. Besides, the growth in the assay with HS 578T breast was -17.7% (active); in the assay on NCI/ADR-RES ovarian it was 48%.
Turning to `CCCn1c(NC(=O)c2cccc(C(N)=O)c2)nc2cc(CN3CCCCC3)ccc21`, the growth in the assay on SK-MEL-2 melanoma is 115%; with EKVX NSCLC it was 100%; with SN12C renal, 89%; with UO-31 renal it was 67.5%; in the assay on TK-10 renal, 92.6%; with ACHN renal it was 77.8%. The growth with CAKI-1 renal was 53.3%; in the assay with A498 renal it was 170%; in the assay on CCRF-CEM leukemia, 94.7%; in the assay on MOLT-4 leukemia, 94.8%; in the assay with SR leukemia it was 41.5%; in the assay with RPMI-8226 leukemia, 80.7%. Besides, the growth is 117% with OVCAR-8 ovarian; 99% in the assay with OVCAR-5 ovarian; 90.2% in the assay with OVCAR-4 ovarian; 83.4% in the assay with SK-OV-3 ovarian; 88.5% in the assay on IGROV1 ovarian; 101% with OVCAR-3 ovarian. Besides, the growth with HS 578T breast is 119%; in the assay on NCI/ADR-RES ovarian, 114%.
For `CCCCCCCCc1ccc(C(=O)Nc2ccc(C)c(OP(=O)(O)O)c2)cc1`, the growth is 109% in the assay with SK-MEL-2 melanoma; 101% in the assay on EKVX NSCLC; 95.1% with SN12C renal; 62.4% with UO-31 renal; 107% in the assay on TK-10 renal; 103% with ACHN renal. Besides, the growth was 102% in the assay on CAKI-1 renal; 107% in the assay with A498 renal; 42.9% with CCRF-CEM leukemia; 78.3% in the assay with MOLT-4 leukemia; 81.9% in the assay on SR leukemia; 50.6% in the assay with RPMI-8226 leukemia. The growth with OVCAR-8 ovarian is 100%; with OVCAR-5 ovarian, 120%; in the assay on OVCAR-4 ovarian, 88.9%; in the assay with SK-OV-3 ovarian, 115%; in the assay on IGROV1 ovarian it was 110%; with OVCAR-3 ovarian, 96.2%. The growth in the assay with HS 578T breast was 91.6%; with NCI/ADR-RES ovarian it was 97.5%.
Regarding `COc1cc(/C=C/C(=O)c2cnn(-c3cc(=O)[nH]c4ccccc34)c2C)cc(OC)c1OC`, the growth in the assay on SK-MEL-2 melanoma is 52%; in the assay on EKVX NSCLC, 4.03% (active); in the assay on SN12C renal it was -1.59% (active); with UO-31 renal it was 25.6%; with TK-10 renal, 27.7%; in the assay with ACHN renal, 20.3%. In addition, the growth in the assay with CAKI-1 renal was 19.1%; in the assay with A498 renal, 96.1%; in the assay with CCRF-CEM leukemia, -18.6% (active); in the assay with MOLT-4 leukemia, -12.8% (active); in the assay with SR leukemia, -3.34% (active); in the assay on RPMI-8226 leukemia, -11.6% (active). In addition, the growth in the assay with OVCAR-8 ovarian was -18.1% (active); in the assay with OVCAR-5 ovarian, -3.98% (active); with OVCAR-4 ovarian it was 39.4%; with SK-OV-3 ovarian it was 9.66% (active); in the assay on IGROV1 ovarian, 6.78% (active); in the assay on OVCAR-3 ovarian, 8.06% (active). The growth with HS 578T breast is 35.5%; in the assay on NCI/ADR-RES ovarian, 42.2%.
Consider `O=C(Nc1ccc(Br)cc1)Nc1ccc(-c2ccc3c(c2)NC(=O)/C3=C\c2ccc[nH]2)cc1`, for which the growth in the assay on SK-MEL-2 melanoma is 36.7%; with EKVX NSCLC, 42.3%; in the assay on SN12C renal, 52.5%; with UO-31 renal it was 20.6%; in the assay with TK-10 renal, 52.3%; in the assay on ACHN renal it was 30%. The growth in the assay with CAKI-1 renal was 31.1%; in the assay with A498 renal, 105%; with CCRF-CEM leukemia, 25.3%; in the assay on MOLT-4 leukemia it was 35.6%; in the assay with SR leukemia, 18.4%; in the assay with RPMI-8226 leukemia it was 32.2%. For the same compound, the growth in the assay with OVCAR-8 ovarian is 35.4%; in the assay on OVCAR-5 ovarian, 55.3%; in the assay on OVCAR-4 ovarian, 33.9%; in the assay with SK-OV-3 ovarian it was 77.1%; with IGROV1 ovarian it was 46.9%; in the assay with OVCAR-3 ovarian it was 12.3%. The growth in the assay with HS 578T breast is 56%; with NCI/ADR-RES ovarian, 25.7%.
Take `Cc1cnc2ccc(Oc3ccccc3-c3ccccc3)nn12`: the growth was 108% in the assay on SK-MEL-2 melanoma; 100% in the assay on EKVX NSCLC; 100% with SN12C renal; 90.1% in the assay on UO-31 renal; 106% in the assay with TK-10 renal; 105% in the assay on ACHN renal. In addition, the growth in the assay with CAKI-1 renal was 94.5%; with A498 renal, 116%; with CCRF-CEM leukemia it was 103%; in the assay on MOLT-4 leukemia, 107%; in the assay on SR leukemia it was 89.3%; with RPMI-8226 leukemia, 106%. Besides, the growth in the assay with OVCAR-8 ovarian was 103%; in the assay with OVCAR-5 ovarian it was 111%; in the assay with OVCAR-4 ovarian, 112%; with SK-OV-3 ovarian it was 178%; in the assay on IGROV1 ovarian, 105%; in the assay on OVCAR-3 ovarian it was 120%. In addition, the growth in the assay with HS 578T breast is 120%; in the assay with NCI/ADR-RES ovarian it was 104%.
With `COc1ccc(Nc2nnc(-c3c[nH]c4ccccc34)o2)cc1`, the growth in the assay with SK-MEL-2 melanoma is 92%; with EKVX NSCLC, 68%; in the assay on SN12C renal, 58.6%; in the assay on UO-31 renal, 62.6%; with TK-10 renal, 135%; with ACHN renal, 89.6%. Also, the growth is 72.9% in the assay with CAKI-1 renal; 130% with A498 renal; 7.79% (active) with CCRF-CEM leukemia; 40.3% with MOLT-4 leukemia; 70.5% in the assay with SR leukemia; 32.5% in the assay with RPMI-8226 leukemia. The growth is 86.2% in the assay on OVCAR-8 ovarian; 103% in the assay on OVCAR-5 ovarian; 85.3% in the assay with OVCAR-4 ovarian; 74.2% in the assay with SK-OV-3 ovarian; 60.9% in the assay on IGROV1 ovarian; 94.4% in the assay on OVCAR-3 ovarian. Besides, the growth in the assay with HS 578T breast was 81.2%; with NCI/ADR-RES ovarian, 73.8%.
For the compound `COc1ccc2[nH]c(O)c(N=Nc3nc(-c4ccc(Br)cc4)cs3)c2c1`, the growth in the assay on SK-MEL-2 melanoma was 21.1%; with EKVX NSCLC it was 6.08% (active); in the assay on SN12C renal it was -46.4% (active); with UO-31 renal, 0.841% (active); in the assay on TK-10 renal it was 33.4%; in the assay with ACHN renal, -64.2% (active). Also, the growth with CAKI-1 renal is 2.6% (active); in the assay with A498 renal, -78% (active); in the assay on CCRF-CEM leukemia, 14.7%; with MOLT-4 leukemia, -17.7% (active); with SR leukemia, 19.3%; in the assay with RPMI-8226 leukemia it was 16.3%. The growth was -23.7% (active) in the assay with OVCAR-8 ovarian; 31.4% in the assay on OVCAR-5 ovarian; -69.6% (active) with OVCAR-4 ovarian; -35.3% (active) with SK-OV-3 ovarian; 30.6% with IGROV1 ovarian; -71.3% (active) in the assay on OVCAR-3 ovarian. For the same compound, the growth is 29.3% in the assay with HS 578T breast and -24.6% (active) with NCI/ADR-RES ovarian.
